In all, about 310,000 compounds went through this assay and about 3,600 (1.2%) were called active.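 Rule for the calls: active = ratio plate-corrected score three or more library SD toward inhibition, starting fluorescence score within five deviations; inactive = the rest.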 What follows is part of a selection rich in actives, with near analogues and random picks from the rest.
Biological target: Anoctamin-1 (Mus musculus) (UniProt Q8BHY3)
Assay: blockers of mouse ANO1 Ca-activated Cl channel – cell-based, HTS, primary screen (AID 588511);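 for normalized B-score (activity score, 25-100; higher = stronger inhibition): score derived from kinetic fluorescence span divided by baseline fluorescence per well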
Conditions: HEK293 TMEM16A/YFP iodide influx fluorescence, ionomycin; at 10 µM

Anoctamin-1 (Mus musculus), sequence (Q8BHY3 whole entry, looked up): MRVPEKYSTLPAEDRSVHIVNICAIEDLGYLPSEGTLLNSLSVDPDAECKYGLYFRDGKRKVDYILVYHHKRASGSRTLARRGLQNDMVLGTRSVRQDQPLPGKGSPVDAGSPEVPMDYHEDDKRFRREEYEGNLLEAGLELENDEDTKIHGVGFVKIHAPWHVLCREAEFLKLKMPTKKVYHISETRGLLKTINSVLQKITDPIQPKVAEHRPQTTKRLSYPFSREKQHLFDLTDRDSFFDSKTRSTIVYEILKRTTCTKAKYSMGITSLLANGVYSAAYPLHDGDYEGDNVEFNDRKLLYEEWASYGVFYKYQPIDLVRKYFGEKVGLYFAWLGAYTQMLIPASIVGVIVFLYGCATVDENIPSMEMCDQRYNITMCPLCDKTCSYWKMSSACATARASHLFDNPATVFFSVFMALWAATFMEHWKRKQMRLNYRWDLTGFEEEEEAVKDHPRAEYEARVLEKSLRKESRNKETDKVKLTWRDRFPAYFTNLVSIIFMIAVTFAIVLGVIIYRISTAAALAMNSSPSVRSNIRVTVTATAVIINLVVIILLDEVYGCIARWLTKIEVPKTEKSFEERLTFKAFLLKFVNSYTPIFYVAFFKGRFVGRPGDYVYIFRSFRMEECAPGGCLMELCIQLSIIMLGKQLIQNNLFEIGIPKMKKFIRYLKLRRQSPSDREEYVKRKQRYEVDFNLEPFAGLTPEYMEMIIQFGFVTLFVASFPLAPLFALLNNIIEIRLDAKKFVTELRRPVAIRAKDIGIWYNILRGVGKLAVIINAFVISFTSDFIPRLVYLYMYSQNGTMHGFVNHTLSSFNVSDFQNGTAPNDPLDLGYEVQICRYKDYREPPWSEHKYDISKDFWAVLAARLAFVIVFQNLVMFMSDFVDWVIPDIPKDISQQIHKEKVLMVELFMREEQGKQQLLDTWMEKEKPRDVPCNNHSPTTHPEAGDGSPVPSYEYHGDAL

SMILES | normalized B-score (activity score, 25-100; higher = stronger inhibition)
O=C1CC(c2ccccc2)=NN1c1ccc([N+](=O)[O-])cc1 | 100 (active)
COc1ccccc1C(=O)Nc1ccccc1C(=O)Nc1ccccc1 | inactive
CC(=O)c1c(C)[nH]c(C(=O)COC(=O)CCOc2ccc(C)cc2)c1C | inactive
Fc1ccc2[nH]c3c(N4CCSCC4)ncnc3c2c1 | 100 (active)
CN(c1ccccc1)S(=O)(=O)c1ccc(Cl)c(C(=O)OCC(N)=O)c1 | inactive
Cc1ccc(-c2noc(CSc3nnnn3-c3ccccc3)n2)cc1 | 100 (active)
O=C(Cc1ccc(Cl)c(Cl)c1)Nc1ccc(SC(F)F)cc1 | inactive
Cc1cccc(N)c1SC1CCCCC1O (centres undefined) | inactive
CCCCCCOC(=O)NCC(O)c1ccccc1 (centres undefined) | inactive
O=C(CC(O)(C(F)(F)F)C(F)(F)F)Nc1ccc(Cl)c(Cl)c1 | 100 (active)
Cc1ccc(/C=C2/SC(=S)N(CCC(=O)NCCCN3CCOCC3)C2=O)cc1 | inactive
C=CCn1c(SCC(=O)NCc2ccccc2)nnc1-c1cc(Br)ccc1O | inactive
O=C(C1CCN(Cc2ccc(Cl)cc2)CC1)N1CCN(Cc2ccc3c(c2)OCO3)CC1 | inactive
O=C(CN1C(=O)C2C3C=CC(C3)C2C1=O)Nc1nc(-c2ccccn2)cs1 (centres undefined) | inactive
Cc1cc(-c2ccc(C)c(S(=O)(=O)NC(C)Cc3ccco3)c2)on1 (centres undefined) | inactive
COc1cccc(N(C(=O)c2ccn[nH]2)C2(C(=O)Nc3c(C)cccc3C)CCCCC2)c1 | inactive
c1ccc(Cc2cc[n+](Cc3ccccc3)cc2)cc1 | inactive
COc1ccccc1-n1c(SCC(=O)Nc2cccc(C(=O)O)c2)nnc1-c1ccccc1O | inactive
Cc1cc(F)ccc1N1CCC(N2CCN(C)C(CCO)C2)CC1 (centres undefined) | inactive
CC(=O)N1CCCc2cc(S(=O)(=O)N3CCCC(C(=O)N4CCN(c5cccc(Cl)c5)CC4)C3)ccc21 (centres undefined) | 100 (active)

SMILES | normalized B-score (activity score, 25-100; higher = stronger inhibition)
CC(C(=O)Nc1ccccc1-c1ccccc1)N1CCOCC1 (centres undefined) | inactive
O=C(Nc1cc(-c2ccccc2)nn1-c1ccccc1F)c1ccc([N+](=O)[O-])cc1 | inactive
CCCNC(=O)c1onc(CSc2ccc(F)cc2)c1C(=O)NC(C)C | inactive
CCCc1ccc(OCC(=O)NNC(=S)NC(=O)c2ccco2)cc1 | inactive
CC(=O)c1ccccc1OCc1ccc(C(=O)c2ccccc2)cc1 | 25 (active)
CCC(C)(C)c1ccc(OCC(=O)N(C)C)c(C(C)(C)CC)c1 | 100 (active)
CCOC(=O)c1ccc(NC(=O)c2cccnc2)cc1 | inactive
CN(C)/N=C/c1cc(Cl)cc([N+](=O)[O-])c1O | inactive
CC(=O)Nc1ccc(NC(=O)[C@@H](NC(=O)c2cccc(C)c2)C(C)C)cc1 | inactive
O=C(COC(=O)CNS(=O)(=O)c1ccccc1)NC12CC3CC(CC(C3)C1)C2 | inactive
Fc1ccc(CSc2nnc(-c3cc4c(s3)-c3ccccc3CC4)o2)cc1 | 100 (active)
Cc1ccc2nsnc2c1NC(=O)c1ccccc1[N+](=O)[O-] | inactive
COc1ccc(CCNC(=O)c2nnc(CS(=O)(=O)c3ccccc3)o2)cc1OC | inactive
O=C(Nc1nnc(S(=O)(=O)N2CCCCCC2)s1)c1cccc(Br)c1 | inactive
C#CCOCCOCCOCCNc1nc(N2CCN(C(=O)CCCCCCCCCCNC(=O)[C@H](CCCCN)n3cc(C)nn3)CC2)nc(N2CCN(C(=O)CCCCCCCCCCNC(=O)[C@H](CO)n3cc(CCCSC)nn3)CC2)n1 | 100 (active)
CCC(C)NCCOCCOc1ccc(Br)cc1C (centres undefined) | inactive
CC1CCN(C(=O)c2ccc(CSc3ccc(Cl)cc3)cc2)CC1 | 25 (active)
O=C(CSc1ncn[nH]1)Nc1nc(-c2cccc([N+](=O)[O-])c2)cs1 | inactive
O=C(COC(=O)c1ncc(Cl)c(Cl)c1Cl)NNC(=O)c1ccccc1 | inactive
O=C(Nc1cccc(Cl)c1Cl)c1ccccc1NC(=O)C1CC=CCC1C(=O)O (centres undefined) | inactive

SMILES | normalized B-score (activity score, 25-100; higher = stronger inhibition)
O=c1c(-c2cccc(Cl)c2)c[nH]n1-c1ccccc1 | inactive
Oc1cc2c(cc1O)CN(C(=S)NCCc1ccc(Cl)cc1)CCC2 | 25 (active)
COc1ccc(C(=O)Nc2cc(C)c(NC(=O)c3ccccc3OC)cn2)cc1 | inactive
COc1ccc(S(=O)(=O)N2CCN(C(=S)NCC3CCCO3)CC2)cc1OC (centres undefined) | inactive
Cc1ccc(-c2csc(-c3cc(C)on3)n2)cc1 | inactive
Cc1cccc(-n2c(=O)c3c(C)c(C)sc3n(CC(N)=O)c2=O)c1 | inactive
CC1CCCCN1CCCNC(=O)Cn1ncc2c([nH]c3ccccc32)c1=O (centres undefined) | inactive
Cc1ccnc(NC(=O)C2CCN(S(=O)(=O)c3c(C)c(C)cc(C)c3C)CC2)c1 | inactive
Cc1csc(NC(=S)Nc2cccc(Cl)c2)n1 | inactive
Nc1nc(SCC(=O)Nc2cc(C(F)(F)F)ccc2Cl)[nH]c(=O)c1NC(=O)c1ccco1 | inactive
COc1cc(Cl)c(C)cc1NC(=O)CSc1nnc(-c2cccnc2)n1Cc1ccco1 | inactive
CN(CC(O)COc1ccc(S(=O)(=O)N2CCOCC2)cc1Cl)C1CCCCC1 (centres undefined) | inactive
COc1cc(CC(=O)NCc2cccs2)cc(OC)c1OC | inactive
CCCCCCCCCCOC(=O)Cn1c(COc2ccc(C)cc2)[n+](C)c2ccccc21 | 25 (active)
COc1cc(NC(=O)C2=CC(c3ccco3)=NS(=O)(=O)N2C)cc(OC)c1OC | inactive
COC(=O)c1ccccc1NC(=O)c1ccccc1NS(C)(=O)=O | inactive
Cc1c(CN2CC[C@@H](N3CCN(c4ccccn4)CC3)[C@H](O)C2)[nH]c2ccc(F)cc12 | inactive
Cc1nn(-c2ccc([N+](=O)[O-])cc2)c(N)c1-c1ccccc1 | inactive
COc1ccc2oc(C(=O)NCC(Cc3ccccc3)N(C)C)c(C)c2c1 (centres undefined) | inactive
